Measured values published in PubChem BioAssay (EPA / NIEHS).
Activity calls are given as the source filed them. How the source made its calls: active means hit-call score of the fitted dose curve at least 0.9, where 1 is the maximum; inactive means score below 0.9.

Each compound was assayed on Tissue plasminogen activator (tPA), PLAT (gene 5327) (assay: BSK_BE3C_tPA: BioMAP Diversity Plus: BE3C Assay for Tissue plasminogen activator (tPA) Biomarker Activity (AID 2283041)). Details: primary human bronchial epithelial cells; actives raise or lower the signal.
Experimental: BSK_BE3C is a cell-based, multiplexed-readout assay that uses bronchial epithelial cell, a human lung primary cell, with measurements taken at 24 hours after chemical dosing in a 96-well plate.BSK_BE3C_tPA is an assay component measured in the BSK_BE3C assay. It measures tPA antibody related to regulation of gene expression using ELISA technology.Data from the assay component BSK_BE3C_tPA was analyzed into 1 assay endpoint. This assay endpoint, BSK_BE3C_tPA, was analyzed with bidirectional fitting relative to DMSO as the negative control and baseline of activity. Using a type of binding reporter, gain or loss-of-signal activity can be used to understand changes in the signaling as they relate to the gene PLAT. Furthermore, this assay endpoint can be referred to as a primary readout, because this assay has produced multiple assay endpoints where this one serves a signaling function. To generalize the intended target to other relatable targets, this assay endpoint is annotated to the protease intended target family, where the subfamily is serine protease.
The levels of cell surface (or secreted, indicated by the prefix "s") biomarker endpoints were measured by ELISA. Overt cytotoxicity to cells in confluent adherent cultures (all systems other than the BT system) was assessed by measuring total protein levels using sulforhodamine B (SRB) staining in parallel cultures at the time of biomarker measurements, indicated as SRB endpoints. For proliferation assays for adherent cell types, individual cell types are cultured at sub-confluence and relative cell numbers quantified by SRB staining at time points optimized for each system (48 h: 3C and CASM3C systems; 72 h: BT and HDF3CGF systems; 96 h: SAg system). SRB was performed by staining cells with 0.1% SRB after fixation with 10% TCA and reading wells at 560 nm.Viability and proliferation of PBMC (T cells) was quantified by Alamar Blue reduction for the SAg and BT systems. For PBMC viability (referred to as PBMC Cytotoxicity within the assay endpoint names), cells were plated (75,000/well in a 96-well plate) and then chemical samples added for 1 h before addition of activators, SEB and TSST-1 (20 ng/mL final concentration each). Cells were incubated for 90 h. Then, Alamar Blue (20 uL/well) (Invitrogen, Cat DAL1100) was added for 6 h, and the plates were read with a fluorescence microplate reader at 546/580 nm (excitation/emission). For PBMC proliferation, cells were plated and activated as above but incubated for only 16 h prior to addition of Alamar Blue. Plates were read after 6 h.

Structure (SMILES)	outcome	AC50
Oc1c(Br)cc(Br)cc1Br	inactive	
Cc1ccc(OP(=O)(Oc2ccc(C)cc2C)Oc2ccc(C)cc2C)c(C)c1		3.86 µM (active)
CCOP(=S)(OCC)OP(=S)(OCC)OCC	inactive	
C#CCOC(=O)/C=C(C)/C=C/CC(C)CCCC(C)C (stereo not given)	inactive	
CCOC(=O)CC(=O)CCl		3.97 µM (active)
CCCCCCCCCCCCN(C)C	inactive	
CCOP(=O)(OCC)OC(=CCl)c1ccc(Cl)cc1Cl	inactive	
C[C@]12CC[C@@H](O)C[C@@H]1CC[C@@H]1[C@@H]2CC[C@]2(C)C(=O)CC[C@@H]12	inactive	
Nc1ccc(N)cc1	inactive	
CCN(CC)C(=O)C(Cl)=C(C)OP(=O)(OC)OC	inactive	
CN(C)C(=S)S		9.34 µM (active)
Oc1c(Cl)cc(Cl)cc1Cl	inactive	
Cc1cc(C)cc(C)c1	inactive	
Cc1cc(Cl)ccc1N	inactive	
Oc1cccc(-c2ccccc2)c1	inactive	
O=C1C=CC(=O)c2ccccc21		3.27 µM (active)
CC1(C)[C@H](C(=O)O[C@H](C#N)c2cccc(Oc3ccccc3)c2)[C@@H]1/C=C(\Cl)C(F)(F)F	inactive	
[Cl][Sn]([c]1ccccc1)([c]1ccccc1)[c]1ccccc1		0.0792 µM (active)
O=C(O)COc1cc(Cl)c(Cl)cc1Cl	inactive	
O=[N+]([O-])c1ccc(Nc2ccccc2)cc1	inactive	

Structure (SMILES)	outcome	AC50
N#CCCC(Br)(C#N)CBr (stereo not given)		9.86 µM (active)
Cc1cc(C(C)(C)c2ccc(O)c(C)c2)ccc1O		15.2 µM (active)
CCOP(=S)(OCC)SCS(=O)(=O)C(C)(C)C	inactive	
CC(C)(C)c1cc([N+](=O)[O-])cc(C(C)(C)C)c1O	inactive	
COc1ccccc1N	inactive	
CC(C=O)Cc1ccc2c(c1)OCO2 (stereo not given)	inactive	
O=S(=O)(c1ccc(Cl)cc1)c1cc(Cl)c(Cl)cc1Cl	inactive	
Cc1cc(Cl)ccc1OC(C)C(=O)O (stereo not given)	inactive	
Oc1ccc(Cc2ccc(O)cc2)cc1	inactive	
CCOC(=O)CCN(SN(C)C(=O)Oc1cccc2c1OC(C)(C)C2)C(C)C	inactive	
CCC(C)(C#N)N=NC(C)(C#N)CC (stereo not given)	inactive	
O=C(N[C@H]1CN2CCC1CC2)c1ccc2c(c1)OCCO2	inactive	
Cc1c([N+](=O)[O-])c(C)c([N+](=O)[O-])c(C(C)(C)C)c1[N+](=O)[O-]	inactive	
CCOP(=O)(OCC)SCCSCC	inactive	
O=C(Cc1ccccc1)OCCc1ccccc1	inactive	
CC(C)(COCC1CO1)COCC1CO1 (stereo not given)	inactive	
N#Cc1cccnc1	inactive	
O=c1oc2ccccc2c(O)c1C(CC(O)c1ccc(-c2ccc(Br)cc2)cc1)c1ccccc1 (stereo not given)		0.837 µM (active)
O=S(=O)(C(Cl)(Cl)Cl)C(Cl)(Cl)Cl		4.81 µM (active)
O=[N+]([O-])c1cccc2ccccc12	inactive	
